Molecules are shown by their SMILES. Results filed as inconclusive are left out. Calls of active or inactive are those of the source. Calls come from the whole dose curve; as a rule, active = well fitted curve in the direction sought with a large enough effect; inconclusive = small, poorly fitted or top-dose-only effect, or another doubt; inactive = no such curve, though single readings can be large; an effect the other way counts as inactive or inconclusive.

A short description of assay [1]: Quantitative High-Throughput drug screen in 47 multiple myeloma cell lines against the NCATS MIPE library collection: KMM1_JCRB cell viability assay (AID 1918960). Note: nearly all actives have a fitted effect of over 30% in size. As to conditions: KMM1 myeloma viability, CellTiter-Glo ATP luminescence, 48 h; series mostly up to 45.8 µM. An outline of the steps: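 500 cells/well; MIPE 4.0 library pinned in; 48 h, 37 °C, 5% CO2; CellTiter-Glo ATP luminescence. Controls: DMSO = 100% viability, medium only = 0%.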
Background: In ATP-based viability assays light output follows the ATP content of the culture.

Assay [2] can be described thus: Quantitative High-Throughput drug screen in 47 multiple myeloma cell lines against the NCATS MIPE library collection: KHM11_PLB cell viability assay (AID 1918962). Note: nearly all actives have a fitted effect of over 35% in size. As to conditions: KHM11 myeloma cell viability, CellTiter-Glo ATP luminescence, 48 h; series mostly up to 45.8 µM. The procedure, abridged: (§1)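 Myeloma cells (500 per well) were exposed to MIPE 4.0 compounds by pin transfer and incubated 48 hours at 37C, 5% CO2. Viability was read as ATP by CellTiter-Glo luminescence, normalised to DMSO (100%) and media-only (0%) wells.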

Assay [3] can be described thus: Quantitative High-Throughput drug screen in 47 multiple myeloma cell lines against the NCATS MIPE library collection: JIM3_ECACC cell viability assay (AID 1918963; note: nearly all actives have a fitted effect of over 35% in size). As to conditions: JIM3 myeloma viability, CellTiter-Glo ATP, 48 h; series mostly up to 45.8 µM. The procedure, abridged:
as §1

Assay [4] in a line: Quantitative High-Throughput drug screen in 47 multiple myeloma cell lines against the NCATS MIPE library collection: JJN3_DSMZ cell viability assay (AID 1918966; note: nearly all actives have a fitted effect of over 50% in size). As to conditions: JJN3 myeloma cells viability, CellTiter-Glo ATP, 48 h; series mostly up to 45.8 µM. An outline of the steps:
(§2)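 Viability readout: CellTiter-Glo luminescence following 5 min room-temperature incubation with reagent. Prior exposure: 48 h, 37C, humidified 5% CO2, 500 cells per well.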

Assay [5] in a line: Quantitative High-Throughput drug screen in 47 multiple myeloma cell lines against the NCATS MIPE library collection: H1112_PLB cell viability assay (AID 1918967; note: nearly all actives have a fitted effect of over 30% in size). As to conditions: H1112 myeloma cells viability, ATP luminescence, 48 h; series mostly up to 45.8 µM. The procedure, abridged: as §2
A short description of assay [6]: Quantitative High-Throughput drug screen in 47 multiple myeloma cell lines against the NCATS MIPE library collection: Karpas25_ECACC cell viability assay (AID 1918968; note: nearly all actives have a fitted effect of over 35% in size). To be noted: Karpas25 myeloma viability, CellTiter-Glo ATP, 48 h; series mostly up to 45.8 µM. The procedure, abridged:
as §2

The nature of assay [7]: Quantitative High-Throughput drug screen in 47 multiple myeloma cell lines against the NCATS MIPE library collection: Karpas620_DSMZ cell viability assay (AID 1918959). Note: nearly all actives have a fitted effect of over 30% in size. As to conditions: Karpas620 myeloma viability, CellTiter-Glo ATP luminescence, 48 h; series mostly up to 45.8 µM. An outline of the steps: as §1
A short description of assay [8]: Quantitative High-Throughput drug screen in 47 multiple myeloma cell lines against the NCATS MIPE library collection: Karpas417_ECACC cell viability assay (AID 1918961). To be noted: Karpas417 myeloma viability, CellTiter-Glo ATP luminescence, 48 h; viability (% of DMSO): at 45.8 µM (top of the series). An outline of the steps: (§3)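 CellTiter-Glo ATP luminescence gave viability after 48 h compound treatment at 37C of 500 multiple myeloma cells per well. Normalisation used DMSO-only wells as 100% and media-only wells as 0% viability; primary qHTS of approved and investigational drugs.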

Assay [9] is described as follows: Quantitative High-Throughput drug screen in 47 multiple myeloma cell lines against the NCATS MIPE library collection: INA6_PLB cell viability assay (AID 1918965; note: nearly all actives have a fitted effect of over 55% in size). To be noted: INA6 myeloma viability, CellTiter-Glo ATP luminescence, 48 h; series mostly up to 45.8 µM. The procedure, abridged: as §3
Assay [10] is described as follows: Quantitative High-Throughput drug screen in 47 multiple myeloma cell lines against the NCATS MIPE library collection: JIM1_ECACC cell viability assay (AID 1918964). To be noted: JIM1 myeloma viability, CellTiter-Glo ATP luminescence, 48 h; series mostly up to 45.8 µM. The procedure, abridged: as §2
Potency is the fitted concentration of half-maximal effect.

Take `Cc1ccccc1N1C(=O)c2cc(S(N)(=O)=O)c(Cl)cc2NC1C` (centres undefined): the Potency entry in [1], in assay [2], in assay [3], in [5] and in assay [6] was “inactive” in each case. For the same compound, in assay [4], the Potency is 4.69 µM (active).
With `C[C@](N)(Cc1ccc(O)c(O)c1)C(=O)O`, the Potency result in [7] is “inactive”. The Potency in assay [4] was 18.7 µM (active); in assay [6] it was 20.9 µM (active).
On to `CCc1cccc2c3c([nH]c12)C(CC)(CC(=O)O)OCC3` (centres undefined), for which the Potency result in assay [1], in assay [8], in assay [2], in assay [9] and in [5] was “inactive” throughout.
As to `O=c1c(-c2ccc(O)cc2)coc2cc(O)cc(O)c12`, the Potency result in [7], in assay [2] and in assay [5] was “inactive” each time.
As for `COc1ccc2[nH]cc(CCNC(C)=O)c2c1`, the Potency entry in assay [1], in assay [8], in assay [5] and in assay [6] was “inactive” each time. In assay [10], the Potency was 0.0074 µM (active).
On to `O=C1Cc2cc(CCN3CCN(c4nsc5ccccc45)CC3)c(Cl)cc2N1`, for which the Potency in assay [7] was 8.33 µM (active); in [3], 23.5 µM (active); in assay [9] it was 18.7 µM (active); in assay [5] it was 23.5 µM (active); in assay [6] it was 18.7 µM (active). In assay [10], the Potency entry was “inactive”.
Consider `CCCCc1oc2ccccc2c1C(=O)c1cc(I)c(OCCN(CC)CC)c(I)c1`, for which the Potency in [1] is 6.62 µM (active); in assay [8], 13.2 µM (active); in assay [10] it was 18.7 µM (active); in assay [9] it was 16.6 µM (active); in [4], 18.7 µM (active); in [6] it was 5.9 µM (active).
`CC1(C)O[C@H]2CC(=O)OC[C@]23[C@H]2CC[C@@]4(C)[C@H](c5ccoc5)OC(=O)[C@H]5O[C@]54[C@]2(C)C(=O)C[C@@H]13`: the Potency result in [1], in assay [2], in assay [3], in assay [10], in assay [5] and in [6] was “inactive” each time.
As for `CCN1CCCC1CNC(=O)c1cc(S(=O)(=O)CC)c(N)cc1OC` (centres undefined), the Potency result in assay [1], in assay [3], in assay [10], in assay [9], in assay [4] and in [5] was “inactive” in each case. The Potency result in assay [6] was “inactive”.
Consider `CC[C@@]1(O)C(=O)OCc2c1cc1n(c2=O)Cc2cc3c(CN(C)C)c(O)ccc3nc2-1`, for which the Potency is 1.32 µM (active) in assay [1]; 0.743 µM (active) in [8]; 1.66 µM (active) in [2]; 0.743 µM (active) in assay [10]; 0.0296 µM (active) in assay [9]; 5.9 µM (active) in assay [4]. The Potency was 0.418 µM (active) in [5] and 0.662 µM (active) in assay [6].
For `CN1C2CCC1CC(OC(=O)C(CO)c1ccccc1)C2` (centres undefined), the Potency result in assay [1], in [2], in assay [3], in assay [10], in [9] and in [4] was “inactive” each time. Moreover, in assay [5], the Potency result is “inactive”.
With `NCCS(=O)(=O)O`, in [1], the Potency entry was “inactive”.
As to `Nc1nc2c(ncn2COC(CO)CO)c(=O)[nH]1`, the Potency in assay [1] is 6.62 µM (active); in assay [8], 11.8 µM (active); in assay [2], 20.9 µM (active); in assay [10], 20.9 µM (active); in assay [9], 1.32 µM (active); in assay [4], 20.9 µM (active). For the same compound, the Potency in [5] was 26.4 µM (active); in [6] it was 2.64 µM (active).
Take `O=C(CCCN1CCC(O)(c2ccc(Cl)cc2)CC1)c1ccc(F)cc1`: the Potency in [7] was 20.9 µM (active); in assay [9] it was 18.7 µM (active); in [6], 2.96 µM (active). The Potency result in assay [5] is “inactive”.
With `Nc1c2c(nc3ccccc13)CCCC2`, the Potency entry in [1], in [3], in assay [10], in [5] and in [6] was “inactive” each time. Also, the Potency in assay [4] was 5.26 µM (active).
On to `CS(=O)(=O)Nc1ccc([N+](=O)[O-])cc1Oc1ccccc1`, for which the Potency result in assay [1], in assay [2] and in assay [3] was “inactive” in each case.
Consider `CN1C(C(=O)Nc2ccccn2)=C(O)c2ccccc2S1(=O)=O`, for which the Potency entry in assay [1], in assay [8], in assay [3], in assay [4] and in assay [5] was “inactive” throughout.
`Cn1cnc2c1c(=O)[nH]c(=O)n2C`: the Potency in assay [1] was 7.43 µM (active); in [8], 9.35 µM (active); in [3], 16.6 µM (active); in assay [10], 4.69 µM (active); in assay [9], 7.43 µM (active); in [4], 16.6 µM (active). The Potency was 18.7 µM (active) in assay [5] and 9.35 µM (active) in [6].
On to `O=C1N(c2ccccc2)c2ccccc2C1(Cc1ccncc1)Cc1ccncc1`, for which the Potency result in [1], in [2], in [4], in [5] and in assay [6] was “inactive” throughout.
On to `CN(C)C(=O)C(CCN1CCC(O)(c2ccc(Cl)cc2)CC1)(c1ccccc1)c1ccccc1`, for which the Potency result in [7] is “inactive”. Further, the Potency in assay [2], in assay [9], in [4] and in assay [6] was 18.7 µM (active) each time.
As for `CN(CCOc1ccc(NS(C)(=O)=O)cc1)CCc1ccc(NS(C)(=O)=O)cc1`, the Potency result in [1], in [8], in assay [10], in assay [9], in [4] and in [6] was “inactive” in each case.
For `COc1ccccc1OCC(O)CN1CCN(CC(=O)Nc2c(C)cccc2C)CC1` (centres undefined), the Potency entry in assay [1], in [3], in assay [10], in [9] and in [5] was “inactive” each time.
With `CC(C(=O)O)c1cccc(C(=O)c2ccccc2)c1` (centres undefined), in assay [1], the Potency result was “inactive”. For the same compound, the Potency in assay [2] was 18.7 µM (active); in assay [5], 18.7 µM (active); in [6], 13.2 µM (active).
On to `CC(C)(Oc1ccc(C2CC2(Cl)Cl)cc1)C(=O)O` (centres undefined), for which the Potency result in assay [3] and in [5] was “inactive” throughout.

These data come from PubChem BioAssay (NCATS).
